The source of these data is PubChem BioAssay (NCI).

About 83,000 compounds went through this panel and 20% of them were active in at least one assay; those are over-represented in the sample as a whole.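 Negative percent growth values reflect cell death: -40 means 40% of the cells present at the start died, and -100 means all died.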 Values without a mark were called inactive. Active and inactive are the calls of the source. Rule for the calls: active = growth percent below 10; inactive = the rest.

Holding throughout (assay): NCI-60 one-dose screen, 48 h (100 = growth as untreated, 0 = no growth, -100 = all killed)
For experiment [1], the system named is SK-MEL-2 melanoma. The settings on record: 10 µM unless noted.
The subject of experiment [2] is EKVX NSCLC. The settings on record: 10 µM unless noted.
Experiment [3] concerns SN12C renal. The settings on record: 10 µM unless noted.
Experiment [4] has as its system UO-31 renal. The following applies: 10 µM unless noted.
In experiment [5] the test system is TK-10 renal. The settings on record: 10 µM unless noted.
Experiment [6] deals with ACHN renal. The settings on record: 10 µM unless noted.
Experiment [7] concerns CAKI-1 renal. The settings on record: 10 µM unless noted.
Experiment [8] relates to A498 renal. The settings on record: 10 µM unless noted.
Experiment [9] deals with CCRF-CEM leukemia. The settings on record: 10 µM unless noted.
Experiment [10] deals with MOLT-4 leukemia. The settings on record: 10 µM unless noted.
Experiment [11] has as its system SR leukemia. The following applies: 10 µM unless noted.
For experiment [12], the system named is RPMI-8226 leukemia. The following applies: 10 µM unless noted.
Experiment [13] relates to OVCAR-8 ovarian. The following applies: 10 µM unless noted.
The test system of experiment [14] is OVCAR-5 ovarian. The following applies: 10 µM unless noted.
For experiment [15], the system named is SK-OV-3 ovarian. The following applies: 10 µM unless noted.
In experiment [16] the test system is IGROV1 ovarian. The following applies: 10 µM unless noted.
Experiment [17] has as its system OVCAR-3 ovarian. The following applies: 10 µM unless noted.
For experiment [18], the system named is HS 578T breast. The settings on record: 10 µM.
For experiment [19], the system named is NCI/ADR-RES ovarian. The settings on record: 10 µM unless noted.
Experiment [20] has as its system OVCAR-4 ovarian. The following applies: 10 µM unless noted.

Take `O=c1[nH]c2ccccc2n2cc3cccnc3c12`: the growth was 105% in [1]; 86.4% in [2]; 51.2% in experiment [3]; 67.8% in experiment [4]; 83.7% in experiment [5]; 49.1% in [6]. The growth in experiment [7] was 68.1%; in [8] it was 51.2%; in [9] it was 74.5%; in experiment [10] it was 48.4%; in experiment [11] it was 36%; in experiment [12], 89.3%. Besides, the growth is 63.4% in [13]; 140% in [14]; 82.5% in experiment [15]; 90.2% in experiment [16]; 91.8% in experiment [17]; 88.4% in experiment [18]. In experiment [19], the growth is 58.8%.
With `CO[C@@]12[C@@H]3NC3CN1C1=C(C(=O)C(N)=C(C)C1=O)[C@@H]2COC(N)=O` (stereo not given in full), the growth in [1] is -11.2% (active); in experiment [2], 49.6%; in experiment [3] it was 24.6%; in experiment [4] it was 5.54% (active); in experiment [5], 9.47% (active); in experiment [6], -10.3% (active). Further, the growth in experiment [7] was 14.9%; in [8], -82.9% (active); in [9], 27.1%; in experiment [13] it was 15.8%; in experiment [14] it was 45.7%; in experiment [15], 5.63% (active). Moreover, the growth in experiment [18] is 70.9%; in experiment [19] it was 51.4%.
With `CCN1CCN(Cc2ccc(NC(=O)c3nc4ccc5[nH]ncc5c4c4c3CCCC4)cc2C(F)(F)F)CC1`, the growth in experiment [1] was 92%; in experiment [2], 74.3%; in experiment [3], -75.6% (active); in experiment [4] it was -91.8% (active); in experiment [5], -33.7% (active); in [6] it was -97.1% (active). For the same compound, the growth in [7] was -11.7% (active); in experiment [9] it was 3.68% (active); in experiment [10], -28.9% (active); in experiment [11], -29.2% (active); in experiment [12], -24.6% (active); in [13], -59.3% (active). The growth was 48.9% in experiment [14]; 22.6% in experiment [20]; 91.7% in experiment [15]; -70.5% (active) in [17]; 84.8% in experiment [18]; 18.8% in [19].
For the compound `CCCCCCCCCCCCCCCC1=NCC[N+]1(CCO)CCO`, the growth in experiment [1] was 85.2%; in experiment [2] it was 72.3%; in experiment [3], 67%; in experiment [4], 42.1%; in [5] it was 66.6%; in experiment [6] it was 67.1%. The growth in experiment [7] is 79.5%; in [8], 86.8%; in [10], 43%; in experiment [13], 37%; in experiment [14], 43.1%; in experiment [20], 61.4%. Also, the growth in [15] was 95.1%; in [16], -16% (active); in experiment [17] it was 86.6%; in [18] it was 75.2%; in experiment [19], 71.1%.
Consider `CCN(CC)CCCC(C)Nc1cnc(C(=O)Nc2cccc3ccc(OC)nc23)cn1` (stereo not given), for which the growth in [1] is 70.5%; in experiment [2], 104%; in experiment [3], 78.5%; in experiment [4], 69.1%; in experiment [5], 91%; in [6], -86.5% (active). Besides, the growth in [7] was 94.7%; in experiment [9] it was -7.65% (active); in [10], 53.4%; in experiment [11] it was -5.71% (active); in experiment [12], 23.8%; in [13] it was 68.2%. Further, the growth in [14] was 91.3%; in experiment [20], 98.1%; in experiment [15], 87%; in experiment [16], 78.3%; in experiment [17], -30.7% (active); in [18] it was 69.5%. The growth in experiment [19] was 76.1%.
Regarding `F`, the growth is -27.7% [6.87 mM] (active) in [1]; -14.8% [6.87 mM] (active) in experiment [2]; 27% [6.87 mM] in experiment [3]; 12% [6.87 mM] in [4]; 4.45% [6.87 mM] (active) in [5]; 23.6% [6.87 mM] in experiment [6]. Moreover, the growth in experiment [7] is 28.9% [6.87 mM]; in experiment [8], -28.8% [6.87 mM] (active); in [9] it was 29.9% [6.87 mM]; in experiment [10], 23.5% [6.87 mM]; in [12], 22.4% [6.87 mM]; in experiment [13] it was 30% [6.87 mM]. Also, the growth in [20] was 76.2% [6.87 mM]; in [15], 8.2% [6.87 mM] (active); in [16], 53.5% [6.87 mM]; in experiment [17], 71.5% [6.87 mM]; in experiment [19] it was 8.42% [6.87 mM] (active).
As for `COc1ccc(Nc2ncccc2C(=O)NCc2cn(Cc3cc(OC)cc(OC)c3)nn2)cc1`, the growth is 89.5% in experiment [1]; 92.5% in experiment [2]; 109% in [3]; 65.7% in experiment [4]; 108% in experiment [5]; 93.8% in experiment [6]. Moreover, the growth is 101% in experiment [7]; 95.8% in experiment [8]; 82.7% in experiment [10]; 84.8% in experiment [11]; 99.8% in experiment [12]; 97.6% in experiment [13]. For the same compound, the growth in [14] is 106%; in experiment [20], 98%; in experiment [15], 98.7%; in [16] it was 113%; in [17], 96.5%; in experiment [18], 86.2%. The growth in experiment [19] was 89.7%.
As to `C#CC[C@@H]1C[C@]2(C)[C@H]3CC=C4[C@H]5[C@@H](C)[C@H](C)CC[C@]5(C(=O)NCCCCCCCCN)CC[C@@]4(C)[C@]3(C)CC[C@H]2C(C)(C)[C@H]1OC(C)=O`, the growth in experiment [1] is 104%; in [2], 95%; in experiment [3] it was 76.1%; in [4], 67.2%; in [5] it was 80.5%; in experiment [6], 85.8%. Also, the growth in experiment [7] was -69.7% (active); in experiment [8], 94.5%; in [9], -34.6% (active); in [11], 3.43% (active); in experiment [12], -45.8% (active); in experiment [13] it was -33.6% (active). The growth in experiment [14] was 108%; in [20] it was -0.477% (active); in experiment [15] it was 116%; in experiment [16] it was 50.9%; in [17], -91.5% (active); in experiment [18] it was 101%. In experiment [19], the growth is 65.9%.
For `COc1cc(/C=C/C(=O)c2c(C)nc3ccccc3c2C)ccc1OCCCOc1cc2c(cc1OC)C(=O)N1CCC[C@H]1C=N2`, the growth in experiment [1] was -61.3% (active); in [2], -76.4% (active); in experiment [3], 10.2%; in [4] it was 14.2%; in experiment [5] it was -65.8% (active); in experiment [6] it was -41.2% (active). The growth is 4.18% (active) in experiment [7]; -76.4% (active) in experiment [8]; -48.6% (active) in [9]; -34.3% (active) in [11]; -22.6% (active) in experiment [12]; 12.3% in [13]. Further, the growth in [14] is -23.1% (active); in [20] it was -10.9% (active); in [15], -9.97% (active); in experiment [16] it was -61.7% (active); in experiment [18], -2.33% (active); in [19], 13.9%.
